# PubChem BioAssay (EPA / NIEHS)
# “And” between values parts separate entries of the source, which are not always exact repeats. Identical values can stand only once. Results filed as inconclusive are left out. The source made the active and inactive calls. The calls were made as follows: active = hit-call score of the fitted dose curve at least 0.9, where 1 is the maximum; inconclusive = response in the unintended direction; inactive = score below 0.9.
# How the values were obtained:
# [1] = target: human Peripheral-type Benzodiazepine Receptor (PBR), TSPO (gene 706) (UniProt P30536); assay: NVS_MP_hPBR: NovaScreen (NVS) Membrane Protein Assay for human Peripheral-type Benzodiazepine Receptor (PBR) (AID 2283331);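 also: hits reduce radioligand binding relative to DMSO baseline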
# Sequence of human Peripheral-type Benzodiazepine Receptor (PBR), TSPO (gene 706) (P30536 whole entry, looked up): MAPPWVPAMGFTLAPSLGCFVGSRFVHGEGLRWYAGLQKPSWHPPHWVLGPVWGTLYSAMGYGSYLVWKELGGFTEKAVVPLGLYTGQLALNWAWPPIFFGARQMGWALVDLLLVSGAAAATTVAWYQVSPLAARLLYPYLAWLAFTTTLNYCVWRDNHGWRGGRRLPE
# In short: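 Cell-free binding to human colonic membrane preparations measured by filter-based scintillation counting after 1 h. Compounds first run at 25 uM in duplicate, then concentration series for actives; signal loss against DMSO baseline.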
# [2] = target: rat Peripheral-type Benzodiazepine Receptor (PBR), Tspo (gene 24230) (UniProt P16257); assay: NVS_MP_rPBR: NovaScreen (NVS) Membrane Protein Assay for rat Peripheral-type Benzodiazepine Receptor (PBR) (AID 2283335)
# Sequence of rat Peripheral-type Benzodiazepine Receptor (PBR), Tspo (gene 24230) (P16257 whole entry, looked up): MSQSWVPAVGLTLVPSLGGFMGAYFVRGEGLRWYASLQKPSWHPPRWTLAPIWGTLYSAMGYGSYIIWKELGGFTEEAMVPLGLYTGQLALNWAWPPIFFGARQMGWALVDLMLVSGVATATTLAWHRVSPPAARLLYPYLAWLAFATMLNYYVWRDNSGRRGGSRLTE
# Experimental: NVS_MP_rPBR is a biochemical, single-readout assay that uses extracted gene-proteins from Rat kidney membranes in a tissue-based cell-free assay. Measurements were taken 1 hour after chemical dosing in a 48-well plate.NVS_MP_rPBR is one of one assay component(s) measured or calculated from the NVS_MP_rPBR assay. It is designed to make measurements of radioligand binding, a form of binding reporter, as detected with scintillation counting signals by Filter-based radiodetection technology.Data from the assay component NVS_MP_rPBR was analyzed into 1 assay endpoint. This assay endpoint, NVS_MP_rPBR, was analyzed in the positive analysis fitting direction relative to DMSO as the negative control and baseline of activity. Using a type of binding reporter, loss-of-signal activity can be used to understand changes in the binding as they relate to the gene Tspo. Furthermore, this assay endpoint can be referred to as a primary readout, because the performed assay has only produced 1 assay endpoint. To generalize the intended target to other relatable targets, this assay endpoint is annotated to the transporter intended target family, where the subfamily is cholesterol transporter.
# (§1) Binding assays used specific radioligands (tritiated, iodinated) with non-radioactive competitive displacement ligands in agonist or antagonist protocols (as indicated) and various reference compounds and inhibitors to titrate specific binding to receptors and transporters. Most enzyme assays (CYPs, kinases, phosphatases, proteases, HDACs) used recombinant protein and specific substrates (fluorescence mostly, some colorimetric and radioactive) and inhibitors, followed by a biochemical separation of substrate and product. All assays for the biochemical HTS were initially run in duplicate at a single concentration (10 uM for CYP450 assays and 25 uM for all others). […] Each assay was run with positive and negative controls, and concurrent controls on every plate. The follow-up (secondary) screen tested active chemical-pairs in concentration series, as well as a few additional assays not tested in the primary screen, some selected negative inactives, and several cases re-run in the concentration series for confirmatory purposes.
# [3] = target: bovine Estrogen Receptor (ER), ESR1 (gene 407238) (UniProt P49884); assay: NVS_NR_bER: NovaScreen (NVS) Nuclear Receptor Binding Assay for bovine Estrogen Receptor (ER) (AID 2283345);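 also: actives lower the bound radioligand count which means they displace the ER ligand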
# Sequence of bovine Estrogen Receptor (ER), ESR1 (gene 407238) (P49884 whole entry, looked up): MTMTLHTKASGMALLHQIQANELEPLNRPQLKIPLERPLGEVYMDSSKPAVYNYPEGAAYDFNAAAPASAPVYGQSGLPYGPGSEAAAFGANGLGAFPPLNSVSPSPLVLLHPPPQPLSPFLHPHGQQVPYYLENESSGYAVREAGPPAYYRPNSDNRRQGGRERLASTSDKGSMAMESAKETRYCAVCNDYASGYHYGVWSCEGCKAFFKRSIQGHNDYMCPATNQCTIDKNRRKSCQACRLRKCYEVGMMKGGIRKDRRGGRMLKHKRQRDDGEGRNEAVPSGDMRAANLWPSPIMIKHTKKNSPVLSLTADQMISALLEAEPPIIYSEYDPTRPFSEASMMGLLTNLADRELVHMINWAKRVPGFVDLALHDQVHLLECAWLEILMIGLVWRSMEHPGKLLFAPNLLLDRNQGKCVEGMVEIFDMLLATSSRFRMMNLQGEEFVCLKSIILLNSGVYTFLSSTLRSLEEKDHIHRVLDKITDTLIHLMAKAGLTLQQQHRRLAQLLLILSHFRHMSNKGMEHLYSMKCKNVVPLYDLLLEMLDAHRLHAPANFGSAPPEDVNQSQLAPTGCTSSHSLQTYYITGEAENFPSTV
# Experimental: NVS_NR_bER is a biochemical, single-readout assay that uses extracted gene-proteins from Bovine uterine membranes in a tissue-based cell-free assay. Measurements were taken 18 hours after chemical dosing in a 96-well plate.NVS_NR_bER is one of one assay component(s) measured or calculated from the NVS_NR_bER assay. It is designed to make measurements of radioligand binding, a form of binding reporter, as detected with scintillation counting signals by Lysate-based radiodetection technology.Data from the assay component NVS_NR_bER was analyzed into 1 assay endpoint. This assay endpoint, NVS_NR_bER, was analyzed in the positive analysis fitting direction relative to DMSO as the negative control and baseline of activity. Using a type of binding reporter, loss-of-signal activity can be used to understand changes in the binding as they relate to the gene ESR1. Furthermore, this assay endpoint can be referred to as a primary readout, because the performed assay has only produced 1 assay endpoint. To generalize the intended target to other relatable targets, this assay endpoint is annotated to the nuclear receptor intended target family, where the subfamily is steroidal.
# as §1
# [4] = target: chimpanzee Androgen Receptor (AR), AR (gene 747460) (UniProt O97775); assay: NVS_NR_cAR: NovaScreen (NVS) Nuclear Receptor Binding Assay for chimpanzee Androgen Receptor (AR) (AID 2283346);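 also: radioligand displacement from AR measured by scintillation counting in a cell-free assay; a loss of bound radioligand signal versus DMSO counts as binding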
# Sequence of chimpanzee Androgen Receptor (AR), AR (gene 747460) (O97775 whole entry, looked up): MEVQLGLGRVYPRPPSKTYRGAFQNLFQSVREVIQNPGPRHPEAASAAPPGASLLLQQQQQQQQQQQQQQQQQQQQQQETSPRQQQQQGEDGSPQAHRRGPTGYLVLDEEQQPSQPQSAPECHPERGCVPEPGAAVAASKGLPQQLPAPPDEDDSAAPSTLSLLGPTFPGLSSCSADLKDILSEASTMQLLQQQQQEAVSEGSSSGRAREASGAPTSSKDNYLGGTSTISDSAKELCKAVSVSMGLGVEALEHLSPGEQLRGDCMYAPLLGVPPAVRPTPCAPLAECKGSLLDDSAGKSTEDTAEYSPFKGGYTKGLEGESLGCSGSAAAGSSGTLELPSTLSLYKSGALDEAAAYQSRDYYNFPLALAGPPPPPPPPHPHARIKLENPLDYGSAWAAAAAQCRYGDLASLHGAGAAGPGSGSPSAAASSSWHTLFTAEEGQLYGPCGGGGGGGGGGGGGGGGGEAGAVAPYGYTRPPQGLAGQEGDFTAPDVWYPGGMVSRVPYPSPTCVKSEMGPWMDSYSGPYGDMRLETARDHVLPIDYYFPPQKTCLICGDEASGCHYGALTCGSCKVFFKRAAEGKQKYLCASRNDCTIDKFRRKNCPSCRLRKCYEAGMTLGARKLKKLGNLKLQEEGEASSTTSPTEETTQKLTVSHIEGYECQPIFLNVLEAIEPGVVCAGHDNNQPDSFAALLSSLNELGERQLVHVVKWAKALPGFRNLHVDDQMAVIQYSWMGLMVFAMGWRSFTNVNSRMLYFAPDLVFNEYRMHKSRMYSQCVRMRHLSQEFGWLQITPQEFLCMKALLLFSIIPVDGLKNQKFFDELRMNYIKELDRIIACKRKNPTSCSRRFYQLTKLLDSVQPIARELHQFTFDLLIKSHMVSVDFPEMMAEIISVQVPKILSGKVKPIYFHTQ
# In short: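 Cell-free competition binding with insect-cell (Sf9/Sf21) extracted chimpanzee AR; scintillation signal from lysate at 72 h. Screened in duplicate at 25 uM, then concentration-response for actives; fitting relative to DMSO.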
# [5] = target: Estrogen receptor (Homo sapiens) (UniProt P03372); assay: OT_ER_ERaERa_1440: Odyssey Thera (OT) 24-hour HEK293T Protein-Complementation Assay for Estrogen Receptor-alpha/-alpha Homodimer (AID 2283349);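 also: hits raise fluorescence above DMSO for agonists and antagonists alike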
# Sequence of Estrogen receptor (Homo sapiens) (P03372 whole entry, looked up, the tested form may be a part): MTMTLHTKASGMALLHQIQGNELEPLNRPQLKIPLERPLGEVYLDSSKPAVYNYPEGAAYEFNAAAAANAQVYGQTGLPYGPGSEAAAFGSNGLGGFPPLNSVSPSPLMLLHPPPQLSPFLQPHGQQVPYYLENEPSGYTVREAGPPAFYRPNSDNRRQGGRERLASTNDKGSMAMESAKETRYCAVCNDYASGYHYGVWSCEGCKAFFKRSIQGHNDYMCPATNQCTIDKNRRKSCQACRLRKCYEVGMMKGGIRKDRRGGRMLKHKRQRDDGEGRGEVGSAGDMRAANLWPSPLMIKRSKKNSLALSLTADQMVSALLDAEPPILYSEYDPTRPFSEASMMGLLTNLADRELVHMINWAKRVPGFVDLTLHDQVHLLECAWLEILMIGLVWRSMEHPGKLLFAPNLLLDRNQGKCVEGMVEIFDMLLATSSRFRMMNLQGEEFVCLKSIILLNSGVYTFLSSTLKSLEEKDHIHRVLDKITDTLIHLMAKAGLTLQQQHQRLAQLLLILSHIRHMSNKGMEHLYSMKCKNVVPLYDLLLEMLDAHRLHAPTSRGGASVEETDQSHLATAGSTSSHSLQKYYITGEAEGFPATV
# In short: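 HEK293T, stable ERα LBD (aa 310-547) homodimer PCA; 24 h compound exposure; mean fluorescence intensity (nuclear for agonists, nuclear plus cytoplasmic for antagonists) vs vehicle; positive fitting direction, DMSO baseline.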
# [6] = target: Estrogen receptor (Homo sapiens) (UniProt P03372); assay: OT_ER_ERaERa_0480: Odyssey Thera (OT) 8-hour HEK293T Protein-Complementation Assay for Estrogen Receptor-alpha/-alpha Homodimer (AID 2283351);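 also: rise in fluorescence from reassembled reporter fragments on ERα LBD homodimer in nucleus or whole cell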
# In short: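 Read-out: fluorescence intensity rise relative to DMSO, nuclear for agonists, nuclear plus cytoplasmic for antagonists. Construct is the ERα LBD (aa 310-547) homodimer fragment-complementation pair, stably expressed in HEK293T; exposure 8 h.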
# [7] = target: Estrogen receptor (Homo sapiens) + Estrogen receptor beta (Homo sapiens) (UniProt P03372+Q92731); assay: OT_ER_ERaERb_0480: Odyssey Thera (OT) 8-hour HEK293T Protein-Complementation Assay for Estrogen Receptor-alpha/-beta Heterodimer (AID 2283352)
# Sequence of Estrogen receptor (Homo sapiens) + Estrogen receptor beta (Homo sapiens) (P03372 whole entry, looked up, the tested form may be a part): as above
# Sequence of Estrogen receptor (Homo sapiens) + Estrogen receptor beta (Homo sapiens) (Q92731 whole entry, looked up, the tested form may be a part): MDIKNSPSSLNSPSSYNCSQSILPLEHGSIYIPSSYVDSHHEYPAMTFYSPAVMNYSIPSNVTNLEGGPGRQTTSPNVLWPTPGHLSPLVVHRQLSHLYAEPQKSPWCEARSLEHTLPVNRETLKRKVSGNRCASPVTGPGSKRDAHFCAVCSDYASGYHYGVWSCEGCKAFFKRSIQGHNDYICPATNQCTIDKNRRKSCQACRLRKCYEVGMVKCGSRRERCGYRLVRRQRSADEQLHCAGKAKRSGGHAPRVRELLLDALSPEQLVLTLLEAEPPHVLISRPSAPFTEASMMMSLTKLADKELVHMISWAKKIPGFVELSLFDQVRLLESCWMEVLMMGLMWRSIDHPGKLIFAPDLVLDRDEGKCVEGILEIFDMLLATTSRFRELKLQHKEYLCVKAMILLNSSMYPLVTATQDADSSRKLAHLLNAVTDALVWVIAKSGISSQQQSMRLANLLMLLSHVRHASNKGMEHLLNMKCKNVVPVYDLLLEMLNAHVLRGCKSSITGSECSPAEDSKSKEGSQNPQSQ
# In short: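 Fluorescence increase from reconstituted reporter fragments, quantified by laser scanning cytometer, reflects ER-alpha/ER-beta heterodimer formation in human HEK293T cells. Exposure 8 h; positive-direction fitting against DMSO vehicle.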
# [8] = target: Androgen Receptor/SRC-1 Co-activator, AR (gene 367) (UniProt P10275); assay: OT_AR_ARSRC1_0960: Odyssey Thera (OT) 16-hour HEK293T Protein-Complementation Assay for Androgen Receptor/SRC-1 Co-activator (AID 2283353);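 also: actives raise the signal above DMSO so potency reflects increased AR and SRC-1 complex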
# Sequence of Androgen Receptor/SRC-1 Co-activator, AR (gene 367) (P10275 whole entry, looked up, the tested form may be a part): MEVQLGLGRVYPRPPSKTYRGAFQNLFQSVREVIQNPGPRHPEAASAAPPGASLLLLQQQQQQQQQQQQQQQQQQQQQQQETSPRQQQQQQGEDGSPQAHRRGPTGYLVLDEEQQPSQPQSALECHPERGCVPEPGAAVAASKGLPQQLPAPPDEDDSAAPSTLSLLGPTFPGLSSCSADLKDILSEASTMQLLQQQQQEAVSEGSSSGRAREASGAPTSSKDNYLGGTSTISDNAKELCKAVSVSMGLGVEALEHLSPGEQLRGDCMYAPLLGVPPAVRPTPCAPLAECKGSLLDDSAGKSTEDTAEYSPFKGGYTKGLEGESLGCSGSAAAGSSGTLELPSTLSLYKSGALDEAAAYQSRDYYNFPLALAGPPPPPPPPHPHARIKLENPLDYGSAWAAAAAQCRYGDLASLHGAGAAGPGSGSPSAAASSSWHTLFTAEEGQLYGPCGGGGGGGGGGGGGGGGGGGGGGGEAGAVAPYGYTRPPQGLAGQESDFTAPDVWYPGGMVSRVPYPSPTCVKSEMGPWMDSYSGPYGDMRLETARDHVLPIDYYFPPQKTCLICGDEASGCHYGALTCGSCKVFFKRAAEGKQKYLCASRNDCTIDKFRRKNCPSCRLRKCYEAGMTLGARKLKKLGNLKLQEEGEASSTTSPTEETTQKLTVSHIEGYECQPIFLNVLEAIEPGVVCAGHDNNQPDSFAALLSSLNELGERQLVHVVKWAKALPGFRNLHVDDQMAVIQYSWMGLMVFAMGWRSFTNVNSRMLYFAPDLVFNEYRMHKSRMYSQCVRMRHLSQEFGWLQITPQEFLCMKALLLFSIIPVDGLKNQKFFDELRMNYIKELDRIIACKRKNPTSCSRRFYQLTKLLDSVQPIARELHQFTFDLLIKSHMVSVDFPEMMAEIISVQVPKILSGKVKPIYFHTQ
# In short: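 Readout: 488 nm nuclear-to-cytoplasmic fluorescence ratio from imaging of at least 400 cells per image, 16 h post-dose. Reporter is Venus YFP complementation between AR and SRC-1 fusions, stably expressed in HEK293T; activity scored upward relative to DMSO.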
# [9] = target: human Androgen Receptor (AR), AR (gene 367) (UniProt P10275); assay: NVS_NR_hAR: NovaScreen (NVS) Nuclear Receptor Binding Assay for human Androgen Receptor (AR) (AID 2283332)
# Sequence of human Androgen Receptor (AR), AR (gene 367) (P10275 whole entry, looked up): as the sequence (P10275 whole entry, looked up, the tested form may be a part) above
# In short: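 Radioligand competitive binding, scintillation read-out, in cell-free extract from LnCAP, measured 20 h after dosing. Screened first in duplicate at 25 uM, then concentration series for actives; activity fitted against DMSO.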
# [10] = NVS_IC_rCaBTZCHL: NovaScreen (NVS) Ion Channel Assay for Calcium Channel, Type L, Benzothiazepine Site (CaBTZCHL) (AID 2283337)
# In short: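 Rat cortical membrane preparation, cell-free. Radioligand displaced by test chemical; 1.5 h incubation; filtration, scintillation count. DMSO = negative control/baseline. Primary: duplicate, 25 uM; secondary: concentration series.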
structure (smiles),measurement,setting,value
CCCCCCCCCCCCCCCC[N+](C)(C)Cc1ccccc1,AC50,[1],41.3 µM (active)
same,AC50,[2],9.82 µM (active)
same,outcome,[3],inactive
CCN(Cc1cccc(S(=O)(=O)O)c1)c1ccc(C(=C2C=CC(=[N+](CC)Cc3cccc(S(=O)(=O)O)c3)C=C2)c2ccc(O)cc2S(=O)(=O)[O-])cc1,AC50,[4],13.2 µM (active)
same,outcome,[5],inactive
same,outcome,[6],inactive
same,outcome,[7],inactive
CC(Cc1ccc(O)c(O)c1)C(C)Cc1ccc(O)c(O)c1 (stereo unspecified),AC50,[2],6.77 µM (active)
same,AC50,[3],11.1 µM (active)
same,AC50,[5],11.9 µM (active)
same,AC50,[6],11.9 µM (active)
same,AC50,[7],2.42 µM (active)
[Co],outcome,[5],inactive
same,outcome,[6],inactive
same,outcome,[7],inactive
same,outcome,[8],inactive
CC/C=C\CCOC(C)=O,outcome,[5],inactive
same,outcome,[6],inactive
same,outcome,[7],inactive
Cc1cc(C)cc(O)c1,outcome,[5],inactive
same,outcome,[6],inactive
same,outcome,[7],inactive
CC(CCl)OP(=O)(OC(C)CCl)OC(C)CCl (stereo unspecified),AC50,[1],23.8 µM (active)
same,AC50,[2],4.23 µM (active) and 14.6 µM (active)
same,outcome,[5],inactive
same,outcome,[6],inactive
same,outcome,[7],inactive
CCCCCCOC(=O)c1ccccc1O,outcome,[5],inactive
same,outcome,[6],inactive
same,AC50,[7],60.2 µM (active)
same,outcome,[8],inactive
CCCCC(CC)COP(=O)(O)OCC(CC)CCCC (stereo unspecified),outcome,[5],inactive
same,outcome,[6],inactive
C(=C(c1ccccc1)c1ccccc1)c1ccccc1,outcome,[3],inactive
same,AC50,[5],43.1 µM (active)
same,AC50,[6],5.6 µM (active)
same,AC50,[7],9.47 µM (active)
Nc1ccc([N+](=O)[O-])cc1O,outcome,[3],inactive
CCCCOCCOCCOC(=O)CCCCC(=O)OCCOCCOCCCC,outcome,[1],inactive
Nc1ccc(Oc2cccc(Oc3ccc(N)cc3)c2)cc1,AC50,[2],13.3 µM (active)
Cc1ccc(S(=O)(=O)NCl)cc1,outcome,[5],inactive
same,outcome,[6],inactive
CCCCOc1ccc(N)cc1,outcome,[5],inactive
same,outcome,[6],inactive
same,outcome,[7],inactive
CC(=O)Nc1ccc(N=Nc2cc(C)ccc2O)cc1,AC50,[1],2.21 µM (active)
same,AC50,[9],31.4 µM (active)
same,outcome,[4],inactive
CN(C)Cc1ccccc1O,outcome,[5],inactive
same,outcome,[6],inactive
same,outcome,[7],inactive
same,outcome,[8],inactive
CC(C)OC(=O)c1ccccc1C(=O)OC(C)C,AC50,[1],11.5 µM (active)
same,AC50,[2],9.08 µM (active)
same,outcome,[5],inactive
same,AC50,[6],62.8 µM (active)
O=C(OCCOCCOCCOC(=O)c1ccccc1)c1ccccc1,AC50,[1],9.76 µM (active)
same,outcome,[5],inactive
same,outcome,[6],inactive
same,outcome,[7],inactive
CNC(=S)NC,outcome,[5],inactive
same,outcome,[6],inactive
same,outcome,[8],inactive
CCCCCCOC(=O)c1ccccc1,outcome,[5],inactive
same,outcome,[6],inactive
same,outcome,[7],inactive
O=S(=O)(O)c1ccc2ccccc2c1,outcome,[5],inactive
same,outcome,[6],inactive
C#C[C@]1(O)CC[C@H]2[C@@H]3CCc4cc(OC)ccc4[C@H]3CC[C@@]21C,AC50,[3],0.0305 µM (active)
same,AC50,[4],3.99 µM (active)
same,AC50,[5],17.1 µM (active)
same,AC50,[6],9.95 µM (active)
Oc1ccc(Nc2ccccc2)cc1,outcome,[10],inactive
same,AC50,[3],25 µM (active)
c1ccc(B(c2ccccc2)c2ccccc2)cc1,outcome,[3],inactive
same,AC50,[4],17.5 µM (active)
same,AC50,[5],78.5 µM (active)
same,AC50,[6],55.7 µM (active)
C1COCCN1,outcome,[5],inactive
same,outcome,[6],inactive
same,outcome,[7],inactive
COC(=O)C1CCC(C(=O)OC)CC1 (stereo unspecified),outcome,[5],inactive
same,outcome,[6],inactive
same,outcome,[7],inactive
OC[C@@H](O)[C@@H](O)[C@H](O)[C@@H](O)CO,outcome,[5],inactive
same,outcome,[6],inactive
CCCCCCC(C)OC(=O)CCCCC(=O)OC(C)CCCCCC (stereo unspecified),AC50,[1],10.2 µM (active)
same,outcome,[4],inactive
same,outcome,[5],inactive
same,outcome,[6],inactive
same,outcome,[7],inactive
same,outcome,[8],inactive
CCN(CC)c1ccc2c(C)cc(=O)oc2c1,AC50,[1],4.66 µM (active)
same,AC50,[2],3.32 µM (active)
same,outcome,[3],inactive
same,AC50,[4],5 µM (active)
